Structures are written as SMILES. The source made the active and inactive calls. The calls were made as follows: active = hit-call score of the fitted dose curve at least 0.9, where 1 is the maximum; inactive = score below 0.9.

Details in all cases: mRNA level, 48 h; actives raise or lower the signal
Read-out in test [1]: Interleukin 6 (IL6), IL6 (gene 3569)
Kind of test: LTEA_HepaRG_IL6: Life Technologies and Expression Analysis (LTEA) Assay for Interleukin 6 (IL6) using HepaRG (AID 2283509). In a few lines:
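Differentiated human HepaRG cells, plated 48 h then switched to serum-free induction medium, were exposed in duplicate for 48 h to eight half-log concentrations up to 100 uM in 0.5% DMSO. IL6 mRNA measured by qRT-PCR, normalized to ACTB/GAPDH/POLR2A.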

Read-out in test [2]: Interleukin 6 Receptor (IL6R), IL6R (gene 3570)
Kind of test: LTEA_HepaRG_IL6R: Life Technologies and Expression Analysis (LTEA) Assay for Interleukin 6 Receptor (IL6R) using HepaRG (AID 2283510).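 As to AC50: TaqMan qRT-PCR signal normalized to ACTB GAPDH and POLR2A housekeeping genes.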 In a few lines:
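Readout is IL6R transcript level by TaqMan qRT-PCR, normalized to three housekeeping genes and fitted bidirectionally against 0.5% DMSO controls. Human HepaRG cells received chemicals for 48 h in serum-free induction medium, highest concentration 100 uM.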

Read-out in test [3]: Potassium channel subfamily K member 1 (KCNK1), KCNK1 (gene 3775)
Kind of test: LTEA_HepaRG_KCNK1: Life Technologies and Expression Analysis (LTEA) Assay for Potassium channel subfamily K member 1 (KCNK1) using HepaRG (AID 2283511). In a few lines: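 Differentiated human HepaRG cells in serum-free induction medium were exposed in duplicate for 48 h to 8 half-log concentrations up to 100 uM in 0.5% DMSO. KCNK1 mRNA was measured by TaqMan qRT-PCR, normalized to ACTB, GAPDH and POLR2A, and fitted bidirectionally versus DMSO.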

Read-out in test [4]: Keratin 19 (KRT19), KRT19 (gene 3880)
Kind of test: LTEA_HepaRG_KRT19: Life Technologies and Expression Analysis (LTEA) Assay for Keratin 19 (KRT19) using HepaRG (AID 2283512). In a few lines:
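Gene-expression endpoint in the human liver line HepaRG after 48 h exposure to up to 100 uM test chemical with 0.5% DMSO vehicle; KRT19 mRNA by qRT-PCR, analyzed bidirectionally versus DMSO.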

Read-out in test [5]: JUN Transcription Factor, JUN (gene 3725)
Kind of test: LTEA_HepaRG_JUN: Life Technologies and Expression Analysis (LTEA) Assay for JUN Transcription Factor using HepaRG (AID 2283513). In a few lines: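 Cells plated 48 h, medium switched to serum-free induction medium, then dosed 48 h (100 uM top, half-log dilutions, 0.5% DMSO). RNA isolated; JUN measured by qRT-PCR against three housekeeping genes; gain or loss fitted relative to DMSO.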

Read-out in test [6]: Lipase C (LIPC), LIPC (gene 3990)
The test is described as follows: LTEA_HepaRG_LIPC: Life Technologies and Expression Analysis (LTEA) Assay for Lipase C (LIPC) using HepaRG (AID 2283514). In a few lines: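 Differentiated human HepaRG cells in serum-free induction medium were exposed in duplicate for 48 h to eight concentrations (top 100 uM, half-log steps, 0.5% DMSO). LIPC mRNA was quantified by TaqMan qRT-PCR, normalized to ACTB, GAPDH and POLR2A, with bidirectional fitting versus DMSO.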

Read-out in test [7]: Lipoprotein lipase (LPL), LPL (gene 4023)
Kind of test: LTEA_HepaRG_LPL: Life Technologies and Expression Analysis (LTEA) Assay for Lipoprotein lipase (LPL) using HepaRG (AID 2283515). In a few lines: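 Differentiated human HepaRG cells in serum-free induction medium were exposed in duplicate for 48 h to eight half-log concentrations (top 100 uM) in 0.5% DMSO. LPL mRNA was quantified by TaqMan qRT-PCR, normalized to ACTB, GAPDH and POLR2A.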

Read-out in test [8]: MicroRNA 122 (MIR122), gene 406906
Kind of test: LTEA_HepaRG_MIR122: Life Technologies and Expression Analysis (LTEA) Assay for MicroRNA 122 (MIR122) using HepaRG (AID 2283516). Also: the transcript read is the microRNA miR-122. In a few lines: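 HepaRG plated 48 h, switched to serum-free induction medium, then treated in duplicate for 48 h (100 uM top, half-log steps, 0.5% DMSO vehicle). RNA isolated, qRT-PCR performed, concentration-response fitted both directions relative to DMSO.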

Read-out in test [9]: matrix metalloproteinase-10 (MMP10), MMP10 (gene 4319)
Kind of test: LTEA_HepaRG_MMP10: Life Technologies and Expression Analysis (LTEA) Assay for matrix metalloproteinase-10 (MMP10) using HepaRG (AID 2283517). In a few lines: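 HepaRG, collagen I, ~100,000 cells/well; serum-free induction medium; 48 h exposure, duplicate, 8-pt half-log to 100 uM, 0.5% DMSO. Readout: TaqMan qRT-PCR, normalized to ACTB/GAPDH/POLR2A; bidirectional fit vs DMSO.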

Read-out in a further test: MYC, MYC (gene 4609)
The test is described as follows: LTEA_HepaRG_MYC: Life Technologies and Expression Analysis (LTEA) Assay for MYC using HepaRG (AID 2283518). In a few lines: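 Cells are thawed, plated and cultured 48 h, then treated for 48 h with test chemicals (eight half-log concentrations from 100 uM, 0.5% DMSO vehicle). RNA is isolated and MYC expression quantified by qRT-PCR against three housekeeping genes.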

Read-out in test [10]: matrix metalloproteinase-3 (MMP3), MMP3 (gene 4314)
Kind of test: LTEA_HepaRG_MMP3: Life Technologies and Expression Analysis (LTEA) Assay for matrix metalloproteinase-3 (MMP3) using HepaRG (AID 2283519). In a few lines: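 Differentiated human HepaRG cells, plated 48 h on collagen I, were exposed in duplicate for 48 h in serum-free induction medium to eight half-log concentrations up to 100 uM in 0.5% DMSO. MMP3 mRNA was quantified by TaqMan qRT-PCR, normalised to ACTB, GAPDH and POLR2A.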

Read-out in test [11]: Paternally Expressed 10 (PEG10), PEG10 (gene 23089)
The test is described as follows: LTEA_HepaRG_PEG10: Life Technologies and Expression Analysis (LTEA) Assay for Paternally Expressed 10 (PEG10) using HepaRG (AID 2283520). In a few lines: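 HepaRG, 48 h post-plating → serum-free induction medium → 48 h chemical exposure (duplicate, 8-pt, max 100 uM, half-log, 0.5% DMSO) → lysis in RLT → TaqMan qRT-PCR for PEG10, ACTB/GAPDH/POLR2A normalisation.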

Read-out in test [12]: Protein phosphatase 2A (PPP2R4), PTPA (gene 5524)
The test is described as follows: LTEA_HepaRG_PPP2R4: Life Technologies and Expression Analysis (LTEA) Assay for Protein phosphatase 2A (PPP2R4) using HepaRG (AID 2283522). In a few lines:
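Readout is PPP2R4 transcript level by microfluidic qRT-PCR after 48 h chemical treatment of human HepaRG liver cells. Concentrations spanned 100 uM downward in half-log steps; gain or loss of signal was fitted relative to DMSO.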

Read-out in test [13]: Phosphatase and tensin (PTEN), PTEN (gene 5728)
Kind of test: LTEA_HepaRG_PTEN: Life Technologies and Expression Analysis (LTEA) Assay for Phosphatase and tensin (PTEN) using HepaRG (AID 2283523). In a few lines: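 Differentiated human HepaRG cells, plated 48 h then switched to serum-free induction medium, were exposed in duplicate for 48 h to eight half-log concentrations up to 100 uM in 0.5% DMSO. PTEN mRNA measured by TaqMan qRT-PCR, normalized to ACTB/GAPDH/POLR2A, bidirectional fit versus DMSO.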

Read-out in test [14]: solute carrier (SLC22A1), SLC22A1 (gene 6580)
Kind of test: LTEA_HepaRG_SLC22A1: Life Technologies and Expression Analysis (LTEA) Assay for solute carrier (SLC22A1) using HepaRG (AID 2283524). In a few lines: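 Human HepaRG cells were plated 48 h, switched to serum-free induction medium, then exposed in duplicate for 48 h to 8-point half-log series from 100 uM in 0.5% DMSO. SLC22A1 mRNA measured by qRT-PCR, normalized to ACTB/GAPDH/POLR2A, fitted bidirectionally versus DMSO.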

Read-out in test [15]: Pyruvate Dehydrogenase Kinase 4 (PDK4), PDK4 (gene 5166)
The test is described as follows: LTEA_HepaRG_PDK4: Life Technologies and Expression Analysis (LTEA) Assay for Pyruvate Dehydrogenase Kinase 4 (PDK4) using HepaRG (AID 2283525). In a few lines:
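Differentiated human HepaRG cells, pre-cultured 48 h, were exposed in duplicate for 48 h in serum-free induction medium to eight half-log concentrations up to 100 uM in 0.5% DMSO. PDK4 mRNA was quantified by qRT-PCR, normalized to ACTB, GAPDH and POLR2A, bidirectional fitting versus DMSO.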

Read-out in test [16]: NAD(P)H dehydrogenase [quinone] 1 (NQO1), NQO1 (gene 1728)
Kind of test: LTEA_HepaRG_NQO1: Life Technologies and Expression Analysis (LTEA) Assay for NAD(P)H dehydrogenase [quinone] 1 (NQO1) using HepaRG (AID 2283526). In a few lines: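 HepaRG, 48 h post-plating → serum-free induction medium → test chemical 48 h (duplicate, 100 uM top, half-log x8, 0.5% DMSO) → RNA isolation → qRT-PCR, ACTB/GAPDH/POLR2A normalization; bidirectional curve fit vs DMSO baseline.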

Read-out in test [17]: Nuclear factor erythroid 2-related factor 2 (Homo sapiens) (UniProt Q16236)
The test is described as follows: LTEA_HepaRG_NFE2L2: Life Technologies and Expression Analysis (LTEA) Assay for Nuclear factor erythroid 2-related factor 2 (NFE2L2) Transcription Factor using HepaRG (AID 2283527).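 As to outcome: TaqMan qRT-PCR transcript level normalised to ACTB GAPDH and POLR2A housekeeping genes.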 In a few lines: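 Differentiated human HepaRG cells in serum-free induction medium were exposed for 48 h to eight concentrations (top 100 uM, half-log dilutions, 0.5% DMSO), in duplicate. NFE2L2 mRNA was quantified by TaqMan qRT-PCR, normalized to ACTB, GAPDH and POLR2A, with bidirectional fitting versus DMSO.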

Read-out in test [18]: succinate dehydrogenase complex iron sulfur subunit B (SDHB), SDHB (gene 6390)
Kind of test: LTEA_HepaRG_SDHB: Life Technologies and Expression Analysis (LTEA) Assay for succinate dehydrogenase complex iron sulfur subunit B (SDHB) using HepaRG (AID 2283528). In a few lines:
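A human HepaRG culture in serum-free induction medium received test chemicals for 48 h over an eight-point range capped at 100 uM. SDHB expression change was quantified by qRT-PCR.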

Read-out in test [19]: Nuclear factor NF-kappa-B p105 subunit (Homo sapiens) (UniProt P19838)
The test is described as follows: LTEA_HepaRG_NFKB1: Life Technologies and Expression Analysis (LTEA) Assay for Nuclear Factor Kappa B Subunit 1 (NFKB1) using HepaRG (AID 2283521).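 As to outcome: TaqMan qRT-PCR transcript normalised to ACTB GAPDH and POLR2A housekeeping genes.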 In a few lines:
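Human HepaRG cells receive eight half-log concentrations, highest 100 uM, for 48 h. NFKB1 expression is then quantified by qRT-PCR and analysed for up- or down-regulation relative to 0.5% DMSO vehicle.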

Sequence of Nuclear factor erythroid 2-related factor 2 (Homo sapiens) (Q16236 whole entry, looked up): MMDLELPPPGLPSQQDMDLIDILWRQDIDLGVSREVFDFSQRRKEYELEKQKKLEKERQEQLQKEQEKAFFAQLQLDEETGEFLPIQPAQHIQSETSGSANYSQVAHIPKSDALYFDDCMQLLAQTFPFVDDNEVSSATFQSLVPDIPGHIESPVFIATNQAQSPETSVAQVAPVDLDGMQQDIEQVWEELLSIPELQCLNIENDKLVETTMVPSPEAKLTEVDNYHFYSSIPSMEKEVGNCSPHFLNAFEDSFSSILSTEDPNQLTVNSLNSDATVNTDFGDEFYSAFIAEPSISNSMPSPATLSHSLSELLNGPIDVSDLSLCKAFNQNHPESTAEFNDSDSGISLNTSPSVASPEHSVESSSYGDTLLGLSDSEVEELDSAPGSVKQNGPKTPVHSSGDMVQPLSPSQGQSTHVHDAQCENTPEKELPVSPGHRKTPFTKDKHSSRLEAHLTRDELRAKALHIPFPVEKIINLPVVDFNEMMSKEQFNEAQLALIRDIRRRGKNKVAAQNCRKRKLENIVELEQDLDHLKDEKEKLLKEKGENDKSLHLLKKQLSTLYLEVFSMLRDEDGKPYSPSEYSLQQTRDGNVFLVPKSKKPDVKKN
Sequence of Nuclear factor NF-kappa-B p105 subunit (Homo sapiens) (P19838 whole entry, looked up): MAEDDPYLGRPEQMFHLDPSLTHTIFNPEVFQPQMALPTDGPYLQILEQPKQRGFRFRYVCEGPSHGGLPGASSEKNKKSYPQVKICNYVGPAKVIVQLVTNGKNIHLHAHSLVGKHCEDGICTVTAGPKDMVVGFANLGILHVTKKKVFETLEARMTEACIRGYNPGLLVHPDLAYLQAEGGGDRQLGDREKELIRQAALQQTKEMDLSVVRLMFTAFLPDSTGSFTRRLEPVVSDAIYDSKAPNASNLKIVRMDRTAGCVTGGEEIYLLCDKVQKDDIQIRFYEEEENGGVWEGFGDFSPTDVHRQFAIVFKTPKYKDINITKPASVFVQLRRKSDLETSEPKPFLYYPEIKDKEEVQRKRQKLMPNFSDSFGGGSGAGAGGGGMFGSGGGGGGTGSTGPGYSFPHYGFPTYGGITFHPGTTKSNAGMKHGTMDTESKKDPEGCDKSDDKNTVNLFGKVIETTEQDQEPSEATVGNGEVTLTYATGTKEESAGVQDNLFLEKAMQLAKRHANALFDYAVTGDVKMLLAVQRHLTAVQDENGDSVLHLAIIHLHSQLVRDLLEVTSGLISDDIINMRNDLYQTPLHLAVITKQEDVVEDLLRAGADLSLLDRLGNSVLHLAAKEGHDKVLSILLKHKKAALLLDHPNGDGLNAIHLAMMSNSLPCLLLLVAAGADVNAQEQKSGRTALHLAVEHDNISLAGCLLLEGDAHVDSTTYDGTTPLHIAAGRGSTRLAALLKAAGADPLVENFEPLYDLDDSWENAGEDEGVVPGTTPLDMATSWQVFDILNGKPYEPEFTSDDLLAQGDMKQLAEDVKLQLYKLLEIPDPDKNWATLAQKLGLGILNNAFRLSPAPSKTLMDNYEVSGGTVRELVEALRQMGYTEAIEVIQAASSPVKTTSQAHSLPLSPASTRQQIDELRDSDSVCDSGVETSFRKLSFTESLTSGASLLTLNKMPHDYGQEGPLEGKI

For the molecule `OCCC(F)(F)C(F)(F)C(F)(F)C(F)(F)C(F)(F)C(F)(F)F`, the molecule was called inactive in test [1], in [2], in [3], in test [4], in [5] and in test [6]. In addition, the outcome in test [7] is “inactive”; in [8], “inactive”; in test [9] it was “inactive”; with MYC, MYC (gene 4609), “inactive”; in [10] it was “inactive”; in test [11] it was “inactive”. Besides, the molecule was called inactive in test [12], in test [13], in test [14], in test [15], in test [16] and in test [17]. For the same molecule, in test [18], the molecule was called inactive.

Turning to `CC#C[C@]1(O)CC[C@H]2[C@@H]3CCC4=CC(=O)CCC4=C3[C@@H](c3ccc(N(C)C)cc3)C[C@@]21C`, the AC50 in [1] was 37.4 µM (active); in test [2] it was 12.9 µM (active); in test [3], 69 µM (active); in test [5], 33.7 µM (active); in [6], 67.2 µM (active); in test [7] it was 76.2 µM (active). Also, the AC50 in test [8] was 50 µM (active); in test [9], 33.5 µM (active); in the test with MYC, MYC (gene 4609), 50 µM (active); in test [19], 50 µM (active); in [12], 13.8 µM (active); in test [15], 0.504 µM (active). For the same molecule, the AC50 in test [17] was 50 µM (active); in test [18], 26.2 µM (active). Besides, the outcome in test [4], in test [10], in test [11], in test [13] and in test [16] was inactive.

For the molecule `OC1CCCCC1`, the molecule was classed as inactive in test [1], in test [2], in test [3], in test [4], in test [5] and in test [6]. Also, the outcome in [7] was “inactive”; in [8] it was “inactive”; in test [9], “inactive”; with MYC, MYC (gene 4609), “inactive”; in test [10] it was “inactive”; in test [11] it was “inactive”. Also, the molecule was classed as inactive in test [12], in [13], in test [15], in test [16], in test [17] and in test [18].

`CC(C)(C)CC(C)(C)c1ccc(O)c(-n2nc3ccccc3n2)c1`: the molecule was called inactive in test [1], in test [2], in [3], in test [4], in test [5] and in test [6]. For the same molecule, the outcome in test [7] is “inactive”; in [8] it was “inactive”; in test [9], “inactive”; in the test with MYC, MYC (gene 4609), “inactive”; in [10], “inactive”; in [11], “inactive”. The call in test [19], in test [12], in test [13], in [15], in test [16] and in test [17] was inactive. Moreover, the outcome in [18] was inactive.

As a reminder, the AC50 is the concentration giving half of the maximal activity seen.

These data come from PubChem BioAssay (EPA / NIEHS).
